19 compounds from PubChem BioAssay (EPA / NIEHS) can be followed below.

SMILES strings stand for the structures. Calls of active or inactive are those of the source. Rule for the calls: active = hit-call score of the fitted dose curve at least 0.9, where 1 is the maximum; inactive = score below 0.9.

Chain of Transcription factor E2F1 (Homo sapiens) (Q01094 whole entry, looked up): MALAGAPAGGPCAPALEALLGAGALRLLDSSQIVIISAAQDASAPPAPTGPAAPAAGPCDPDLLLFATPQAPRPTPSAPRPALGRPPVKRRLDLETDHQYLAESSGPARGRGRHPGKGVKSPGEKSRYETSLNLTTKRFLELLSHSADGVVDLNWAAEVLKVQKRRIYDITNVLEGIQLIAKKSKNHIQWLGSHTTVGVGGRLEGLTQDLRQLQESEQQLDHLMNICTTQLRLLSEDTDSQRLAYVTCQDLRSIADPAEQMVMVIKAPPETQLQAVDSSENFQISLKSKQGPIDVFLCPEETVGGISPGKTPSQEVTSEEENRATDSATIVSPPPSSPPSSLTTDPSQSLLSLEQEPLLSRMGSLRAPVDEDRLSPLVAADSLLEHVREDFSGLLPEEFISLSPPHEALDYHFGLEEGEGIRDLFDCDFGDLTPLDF

For one experiment, the target named is Transcription factor E2F1 (Homo sapiens) (UniProt Q01094). In words: ATG_E2F_CIS: Attagene CIS-FACTORIAL HepG2 Assay for human E2F Transcription Factor 1 (AID 2282935). The following applies: HepG2 Attagene cis-reporter, E2F reporter RNA transcripts; actives raise or lower the signal. The procedure, abridged:
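In this cis-factorial format, endogenous factor activity drives transfected reporters in HepG2; transcripts collected at 24 h are quantified by fluorescence after RT-PCR and capillary separation.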
With `Nc1ccc(N=Nc2ccccc2)cc1`, the compound was called inactive.
Still for that read-out and setting: to `CC(C)(C)OOC(C)(C)CCC(C)(C)OOC(C)(C)C` belongs “inactive”.
With `O=C(Oc1ccc(Br)cc1)N1CCN2CCC1CC2`, the compound was classed as inactive.
The same measure, in the same setting: to `[O-][Cl+]O` belongs “inactive”; to `Nc1ccc(Cl)cc1N`, “inactive”.
With `COc1cc(C=O)cc2c1[C@H](COC(N)=O)[C@]1(OC(C)=O)ON2C[C@H]2[C@@H]1N2C(C)=O`, the AC50 (in general, the concentration giving half of the maximal activity seen) is 61.5 µM (active).
`OCCCBr`: the compound was classed as inactive.
The same measure, in the same setting: then `N#CC(Br)(Br)C(N)=O`, with “inactive”.
Still for that read-out and setting: to `Cc1ccc(N=C=O)cc1N=C=O` belongs “inactive”; to `c1ccc2c(c1)-c1cccc3cccc-2c13`, “inactive”; to `COC(=O)c1ccccc1N`, “inactive”.
As for `O=Cc1ccco1`, the outcome was inactive.
The same measure, in the same setting: to `CCC(C)c1ccc(O)cc1` (stereo not drawn) belongs “inactive”.

Tested on in the next experiment: not listed separately
Kind of experiment: ATG_E_Box_CIS: Attagene CIS-FACTORIAL HepG2 Assay for human Enhancer Box (E-box) (AID 2282936). As to conditions: HepG2 E-box cis-reporter transcription, actives raise or lower the signal. The procedure, abridged: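 Measured 24 h post-dosing in HepG2 cells transfected with multiple cis-regulated reporter units, signal being reporter mRNA induction detected by fluorescent RT-PCR with capillary electrophoresis; gain or loss fitted against DMSO.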
Consider `Nc1ccc(N=Nc2ccccc2)cc1`, for which the half-maximal activity concentration (AC50) is 100 µM (active).
With `O=C(O)C1C2CCC(O2)C1C(=O)O` (stereo not drawn), the result was inactive.
On the same count and under the same terms, to `O=C(Nc1ccccc1)c1ccccc1I` belongs “inactive”.
Same read-out and setting: then `CC(O)CCO` (stereo not drawn), with “inactive”; and `CC(C)(C)OOC(C)(C)CCC(C)(C)OOC(C)(C)C`, with “inactive”.
Same read-out and setting: to `O=C(Oc1ccc(Br)cc1)N1CCN2CCC1CC2` belongs “inactive”; to `[O-][Cl+]O`, “inactive”.
For `Nc1ccc(Cl)cc1N`, the result was inactive.
As for `COc1cc(C=O)cc2c1[C@H](COC(N)=O)[C@]1(OC(C)=O)ON2C[C@H]2[C@@H]1N2C(C)=O`, the half-maximal activity concentration (AC50) is 0.1 µM (active).
Regarding `Nc1ccc([N+](=O)[O-])cc1`, the outcome was inactive.
Turning to `OCCCBr`, the result was inactive.
Still for that read-out and setting: then `CNC(=O)Oc1cccc2c1OC(C)(C)C2`, with “inactive”.
Consider `N#CC(Br)(Br)C(N)=O`, for which the result was inactive.
On the same count and under the same terms, to `Clc1ccc(C(c2ccc(Cl)cc2)C(Cl)Cl)cc1` belongs “inactive”.
The same measure, in the same setting: to `Cc1ccc(N=C=O)cc1N=C=O` belongs “inactive”.
